Results: PubChem BioAssay AID488847 (NMMLSC, 2010)
In all, about 330,000 compounds went through this assay and about 1,900 (0.58%) were called active.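 Rule for the calls: active = inhibition of aptamer binding above 40%, roughly 3 SD of noise, on plates passing a quality check; inactive = the rest.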 Only a selection was taken, and actives are over-represented in it overall.

target: Beta-adrenergic receptor kinase 1 (Homo sapiens) (UniProt P25098); assay: compounds blocking aptamer binding on GRK2 – biochemical, human GRK2, bead flow cytometry, HTS, primary screen (AID 488847); conditions: FAM-aptamer displacement from GRK2, at 10 µM, hits give high values;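 note: median bead fluorescence of bound FAM aptamer so fluorescent compounds give negative values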
Sequence (P25098 whole entry, looked up): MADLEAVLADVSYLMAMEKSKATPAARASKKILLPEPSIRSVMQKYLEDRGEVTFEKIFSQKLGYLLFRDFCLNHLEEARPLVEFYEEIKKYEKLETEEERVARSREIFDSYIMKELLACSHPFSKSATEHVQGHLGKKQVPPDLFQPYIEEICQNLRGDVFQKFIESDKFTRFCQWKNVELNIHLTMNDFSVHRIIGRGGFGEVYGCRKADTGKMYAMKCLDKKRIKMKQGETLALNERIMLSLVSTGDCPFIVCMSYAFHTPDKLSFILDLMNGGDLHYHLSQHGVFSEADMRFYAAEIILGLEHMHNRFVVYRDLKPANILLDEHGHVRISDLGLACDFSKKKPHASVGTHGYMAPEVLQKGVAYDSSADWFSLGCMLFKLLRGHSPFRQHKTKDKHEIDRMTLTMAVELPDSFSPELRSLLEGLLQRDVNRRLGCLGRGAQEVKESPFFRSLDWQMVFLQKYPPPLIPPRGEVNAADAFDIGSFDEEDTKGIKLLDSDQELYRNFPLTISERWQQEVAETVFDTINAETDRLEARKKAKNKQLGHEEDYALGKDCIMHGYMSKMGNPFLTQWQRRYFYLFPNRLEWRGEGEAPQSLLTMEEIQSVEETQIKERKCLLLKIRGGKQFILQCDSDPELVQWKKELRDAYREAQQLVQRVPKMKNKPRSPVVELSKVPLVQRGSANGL

How did the inhibition of aptamer binding turn out when CC(=O)Nc1cccc(C(=O)OCC(=O)c2ccc3c(c2)OCO3)c1 was run?
The inhibition of aptamer binding was 0% (inactive).

For CCC(C)(C(=O)Nc1ccccc1C)N(C(=O)CNC(C)=O)c1ccc(C)cc1 (stereo unspecified), which inhibition of aptamer binding is on record?
Its inhibition of aptamer binding is 1% (inactive).

With CCOC(=O)c1ccc(NC(=O)c2c(NCc3ccccc3)[nH]c(=O)[nH]c2=O)cc1 as the compound, how does the inhibition of aptamer binding read?
Its inhibition of aptamer binding is 5% (inactive).

Which inhibition of aptamer binding does the source give for O=C(/C=C/c1ccc(N2CCOCC2)cc1)c1ccccc1 here?
Its inhibition of aptamer binding is 0% (inactive).

With CC(OC(=O)/C=C/c1ccccc1)C(=O)NC1CCCCC1C (stereo unspecified) as the compound, how does the inhibition of aptamer binding read?
The inhibition of aptamer binding was 0% (inactive).

How did the inhibition of aptamer binding turn out when CCOC(=O)C1CCN(C(c2cc3cc(C)cc(C)c3[nH]c2=O)c2nnnn2C2CCCCC2)CC1 (stereo unspecified) was run?
The inhibition of aptamer binding was 0% (inactive).

With S=C(Nc1cccnc1)Nc1ccccn1 as the compound, how does the inhibition of aptamer binding read?
The inhibition of aptamer binding was 1% (inactive).

CC(C)CNC(=S)NNC(=O)c1ccccc1OC(F)F was tested. Which inhibition of aptamer binding did it give?
Its inhibition of aptamer binding is 0% (inactive).

Which inhibition of aptamer binding does the source give for COc1ccc(S(=O)(=O)NCC(c2ccc(C)cc2)N2CCN(C)CC2)cc1OC (stereo unspecified) here?
Its inhibition of aptamer binding is 0% (inactive).

Which inhibition of aptamer binding does the source give for C=CC[C@@H](CC(=O)N[C@@H](CO)Cc1ccccc1)C(=O)NCCOC(=O)[C@@H](CC=C)CC(=O)OC(C)(C)C here?
Its inhibition of aptamer binding is 94% (active).

For CCC1Oc2ccccc2N(CC(=O)NCCCN2CCN(CC)CC2)C1=O (stereo unspecified), which inhibition of aptamer binding is on record?
Its inhibition of aptamer binding is 0% (inactive).

Cc1ccccc1NC(=O)c1cnn(-c2ccccc2)c1NC(=O)c1ccco1 was tested. Which inhibition of aptamer binding did it give?
Its inhibition of aptamer binding is 3% (inactive).

With O=C(NCc1cccc(Cl)c1)C1CCC(=O)N(C2CC2)C1 (stereo unspecified) as the compound, how does the inhibition of aptamer binding read?
Its inhibition of aptamer binding is 30% (inactive).

How did the inhibition of aptamer binding turn out when CCNc1nc(NC(C)C)nc(OCCOC(=O)c2ccccc2)n1 was run?
The inhibition of aptamer binding was 0% (inactive).

How did the inhibition of aptamer binding turn out when Cc1nc(Nc2ccccc2F)c2nnn(Cc3ccccc3Cl)c2n1 was run?
The inhibition of aptamer binding was 47% (active).

How did the inhibition of aptamer binding turn out when O=C(C1CCCN(S(=O)(=O)c2ccc([N+](=O)[O-])cc2)C1)N1CCCCC1 (stereo unspecified) was run?
Its inhibition of aptamer binding is 53% (active).

O=C(COC(=O)CSc1ccccc1)Nc1ccc(F)cc1F was tested. Which inhibition of aptamer binding did it give?
Its inhibition of aptamer binding is 3% (inactive).

Which inhibition of aptamer binding does the source give for Cc1ccc(S(=O)(=O)N2CCCC(C(=O)N3CCN(C)CC3)C2)cc1 (stereo unspecified) here?
The inhibition of aptamer binding was 4% (inactive).

How did the inhibition of aptamer binding turn out when COc1cccc(CN(C)CC(=O)Nc2sc3c(c2C#N)CCC3)c1 was run?
The inhibition of aptamer binding was 94% (active).

For CCCCn1c(N)c(N(CCC(C)C)C(=O)c2ccc([N+](=O)[O-])o2)c(=O)[nH]c1=O, which inhibition of aptamer binding is on record?
The inhibition of aptamer binding was 55% (active).

With COc1cc(NC(=O)c2[nH]cnc2C(N)=O)cc(C(=O)Nc2cccc(C(F)(F)F)c2)c1 as the compound, how does the inhibition of aptamer binding read?
Its inhibition of aptamer binding is 0% (inactive).

Which inhibition of aptamer binding does the source give for CC(C)(C)NC(=O)/C(=C/c1cccnc1)NC(=O)c1ccco1 here?
Its inhibition of aptamer binding is 4% (inactive).

With Cc1ccc(OCC(=O)Oc2ccccc2[N+](=O)[O-])cc1 as the compound, how does the inhibition of aptamer binding read?
The inhibition of aptamer binding was 1% (inactive).

C/C(=N\NC(=S)NCc1ccccc1)C1CCCCC1 was tested. Which inhibition of aptamer binding did it give?
The inhibition of aptamer binding was 1% (inactive).

C/C(=N\N=C(N)N)c1ccc(Cl)cc1 was tested. Which inhibition of aptamer binding did it give?
Its inhibition of aptamer binding is 0% (inactive).

Which inhibition of aptamer binding does the source give for CCOC(=O)c1sc2nc(CSc3ccccc3)[nH]c(=O)c2c1C here?
The inhibition of aptamer binding was 75% (active).

O=C(C1CCC1)N1CCN(S(=O)(=O)c2ccc([N+](=O)[O-])cc2)CC1 was tested. Which inhibition of aptamer binding did it give?
The inhibition of aptamer binding was 1% (inactive).

How did the inhibition of aptamer binding turn out when O=C(ON=C1CCN(S(=O)(=O)c2ccccc2)CC1)c1ccc(Cl)cc1 was run?
Its inhibition of aptamer binding is 1% (inactive).

Which inhibition of aptamer binding does the source give for c1ccc(Cc2cc[n+](Cc3ccccc3)cc2)cc1 here?
Its inhibition of aptamer binding is 0% (inactive).

For O=C(N/C(=C/c1ccc(Cl)cc1)C(=O)N1CCCCC1)c1ccco1, which inhibition of aptamer binding is on record?
The inhibition of aptamer binding was 0% (inactive).

Which inhibition of aptamer binding does the source give for CCCCn1c(N)c(N(CCC(C)C)C(=O)c2ccc(COc3ccccc3)o2)c(=O)[nH]c1=O here?
The inhibition of aptamer binding was 1% (inactive).

COc1ccc(Nc2nc(-c3cccnc3)nc3ccccc23)cn1 was tested. Which inhibition of aptamer binding did it give?
Its inhibition of aptamer binding is 60% (active).

COc1cc(C(=O)Nn2c(CC(C)C)nc3ccccc3c2=O)cc(OC)c1OC was tested. Which inhibition of aptamer binding did it give?
The inhibition of aptamer binding was 0% (inactive).

Which inhibition of aptamer binding does the source give for CCOC(=O)N1CCN(C(=O)c2ccc(CN(c3ccc(C)c(C)c3)S(C)(=O)=O)cc2)CC1 here?
Its inhibition of aptamer binding is 3% (inactive).

For COCCn1c(N)c(NCc2ccccc2)c(=O)[nH]c1=O, which inhibition of aptamer binding is on record?
The inhibition of aptamer binding was 47% (active).

O=C(NC(=O)c1cc(OCC(F)(F)F)ccc1OCC(F)(F)F)Nc1ccccc1 was tested. Which inhibition of aptamer binding did it give?
The inhibition of aptamer binding was 98% (active).

Which inhibition of aptamer binding does the source give for O=C(CSc1nc2ccccc2c(=O)n1Cc1ccc(F)cc1)NCC1CCCO1 (stereo unspecified) here?
The inhibition of aptamer binding was 0% (inactive).

CCCC/S(C)=N/S(=O)(=O)c1ccc(C)cc1 (stereo unspecified) was tested. Which inhibition of aptamer binding did it give?
Its inhibition of aptamer binding is 1% (inactive).

For COC(=O)c1ccc(S(=O)(=O)NCc2ccccc2)n1C, which inhibition of aptamer binding is on record?
The inhibition of aptamer binding was 2% (inactive).

Which inhibition of aptamer binding does the source give for CCCCN(CC)C(=O)c1ccc2c(c1)OCO2 here?
The inhibition of aptamer binding was 3% (inactive).

With O=S(=O)(c1ccc(NC(=S)NN=C(C2CC2)C2CC2)cc1)N1CCOCC1 as the compound, how does the inhibition of aptamer binding read?
The inhibition of aptamer binding was 1% (inactive).

How did the inhibition of aptamer binding turn out when Cc1ccccc1-n1cc(CNC(=O)CC2C(=O)NCCN2C/C=C/c2ccccc2)cn1 (stereo unspecified) was run?
The inhibition of aptamer binding was 0% (inactive).

For CC(=O)N1CCN(CC(=O)Nc2ccc(C)c(F)c2)CC1, which inhibition of aptamer binding is on record?
The inhibition of aptamer binding was 1% (inactive).

For Cc1ccc(NC(=O)COC(=O)CNC(=O)c2ccc(Cl)cc2Cl)cc1S(=O)(=O)N1CCOCC1, which inhibition of aptamer binding is on record?
Its inhibition of aptamer binding is 2% (inactive).

CCCNc1c(N)c(=O)c1=O was tested. Which inhibition of aptamer binding did it give?
Its inhibition of aptamer binding is 6% (inactive).

With Cc1cc2cc(CNC(=O)c3cccs3)ccc2[nH]1 as the compound, how does the inhibition of aptamer binding read?
The inhibition of aptamer binding was 44% (active).
